PubChem BioAssay (NCI)
Values joined by “and” are separate entries in the source; they are usually repeats but may differ in a detail not shown here. Identical values can stand only once. Compounds without any hit were thinned out: in the full panel of roughly 79,000, 15% have a hit. Some compounds were tested as several samples or in several runs, with calls that do not always agree. Active and inactive are the calls of the source. Rule as the data show it: active = growth inhibition above about 70%; inactive = the rest.

Key:
[1] = NCI Yeast Anticancer Drug Screen. Data for the mec2-1 strain (AID 157); details: S. cerevisiae mec2-1 strain, stronger effect = higher value
Procedure, shortened: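 Using mec2-1 yeast: add compound, measure growth, express inhibition versus vehicle-treated cultures.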

[2] = NCI Yeast Anticancer Drug Screen. Data for the rad14 strain (AID 159);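 also: 0% = growth of vehicle-treated control cultures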; details: S. cerevisiae rad14 strain growth inhibition, stronger effect = higher value
Procedure, shortened: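 Inhibition of growth is reported for a repair-deficient yeast mutant following compound treatment, calculated relative to cultures that received vehicle.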

[3] = NCI Yeast Anticancer Drug Screen. Data for the sgs1 mgt1 strain (AID 161);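 also: 0% = growth of cultures given vehicle only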; details: S. cerevisiae sgs1 mgt1 strain, stronger effect = higher value
Procedure, shortened: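 Percent growth inhibition was derived by comparing compound-exposed mutant yeast with vehicle-exposed cultures. The strain carries alterations in DNA damage repair.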

[4] = NCI Yeast Anticancer Drug Screen. Data for the CLN2oe strain (AID 163);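 also: 0% = growth of vehicle-only control cultures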; details: S. cerevisiae CLN2oe strain, stronger effect = higher value
Procedure, shortened: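 Whole-cell yeast growth assay. A strain engineered for altered cell-cycle control received compound, and inhibition relative to vehicle-treated cultures was recorded.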

[5] = NCI Yeast Anticancer Drug Screen. Data for the cln2 rad14 strain (AID 165);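 also: 0% = growth equal to vehicle treated cultures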; details: S. cerevisiae cln2 rad14 strain, stronger effect = higher value
Procedure, shortened: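 Yeast strain cln2 rad14, bearing defects in cell cycle control and DNA repair, serves as the test system; values reflect growth inhibition compared with vehicle.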

[6] = NCI Yeast Anticancer Drug Screen. Data for the bub3 strain (AID 167); details: S. cerevisiae bub3 mutant strain, stronger effect = higher value
Procedure, shortened: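 Mutant yeast screening strain plus compound; vehicle-treated cultures serve as the 0% inhibition reference.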

[7] = NCI Yeast Anticancer Drug Screen. Data for the wt2 strain (AID 169); details: S. cerevisiae wt2 strain growth inhibition, stronger effect = higher value
Procedure, shortened: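 Treated yeast vs. vehicle-treated yeast: growth inhibition determined.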

[8] = NCI Yeast Anticancer Drug Screen. Data for the mlh1 strain (AID 171);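 also: 0% = growth of vehicle-treated control cultures of the same strain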; details: S. cerevisiae mlh1 strain growth inhibition, stronger effect = higher value
Procedure, shortened: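 A yeast strain with a defined genetic lesion serves as the test organism. Cultures receive compound or vehicle, and growth is measured.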

[9] = NCI Yeast Anticancer Drug Screen. Data for the sgs1 strain (AID 173);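 also: 0% = growth of vehicle-only control cultures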; details: S. cerevisiae sgs1 mutant, stronger effect = higher value
Procedure, shortened: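 A genetically defined yeast mutant is incubated with the test compound, and its growth is compared to that of the same strain given vehicle.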

[10] = NCI Yeast Anticancer Drug Screen. Data for the mlh1 rad18 strain (AID 175); details: S. cerevisiae mlh1 rad18 strain growth inhibition, stronger effect = higher value
Procedure, shortened: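 Steps: expose repair-defective yeast to compound; measure growth; express inhibition against vehicle-treated controls.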

[11] = NCI Yeast Anticancer Drug Screen. Data for the rad18 strain (AID 177); details: S. cerevisiae rad18 mutant growth inhibition, stronger effect = higher value
Procedure, shortened: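 Measured value is growth inhibition of a yeast strain bearing a DNA repair alteration, referenced to vehicle-treated cells.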

[12] = NCI Yeast Anticancer Drug Screen. Data for the rad52 strain (AID 147);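 also: 0% = growth of vehicle-treated control cultures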; details: S. cerevisiae rad52 mutant growth inhibition, stronger effect = higher value
Procedure, shortened: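 Here a repair-compromised yeast strain receives each compound; its growth is then quantified and normalised to vehicle-only controls.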

[13] = NCI Yeast Anticancer Drug Screen. Data for the wt1 strain (AID 149);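 also: 0% = growth of vehicle-treated wt1 cultures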; details: S. cerevisiae wt1 strain (SPY 50644) growth inhibition, stronger effect = higher value
Procedure, shortened: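 Each compound is tested on wt1 yeast and the loss of growth versus vehicle gives the inhibition value.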

[14] = NCI Yeast Anticancer Drug Screen. Data for the rad50EPP+ strain (AID 151);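 also: 0% = growth of vehicle-treated control cultures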; details: S. cerevisiae rad50 mutant strain, stronger effect = higher value
Procedure, shortened: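 Read-out is yeast growth inhibition relative to vehicle; cells used were the rad50EPP+ strain.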

[15] = NCI Yeast Anticancer Drug Screen. Data for the mgt1 strain (AID 153); details: S. cerevisiae mgt1 mutant growth inhibition, stronger effect = higher value
Procedure, shortened: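 Measured: inhibition of mgt1 yeast growth by compound, normalized to vehicle-treated cultures.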

[16] = NCI Yeast Anticancer Drug Screen. Data for the rad50 strain (AID 155);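 also: 0% = growth of vehicle-only cultures of the same strain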; details: S. cerevisiae rad50 strain growth inhibition, stronger effect = higher value
Procedure, shortened: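 Vehicle-treated cultures provide the reference for the growth inhibition reported for compound-exposed, repair-deficient yeast.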

[17] = at 5.0 µM (retest, dose inferred, filed as 0.5)
[18] = at 50.0 µM (retest, dose inferred, filed as 5.0)

Measured: growth inhibition

CC[C@](O)(C(=O)O)c1cc2n(c(=O)c1CO)Cc1cc3ccccc3nc1-2
inactive: [2]; at 1.2 µM 3% | [2]; at 3.7 µM 29% | [4]; at 1.2 µM -7% | [4]; at 3.7 µM 36% | [5]; [17] 66% | [6]; at 1.2 µM -16% | [6]; at 3.7 µM -3% | [6]; [17] 58% | [6]; at 11.0 µM 67% | [7]; at 1.2 µM -3% | [7]; at 3.7 µM 13% | [8]; at 1.2 µM 3% | [8]; at 3.7 µM 21% | [9]; at 1.2 µM 17% | [9]; at 3.7 µM 64% | [11]; at 1.2 µM 4% | [11]; at 3.7 µM 29%
active: [1]; [17] 95% | [1]; at 11.0 µM 94% | [1]; at 33.0 µM 95% | [1]; [18] 98% | [1]; at 50.0 µM 97% | [1]; at 100.0 µM 96% | [2]; at 11.0 µM 81% | [2]; at 33.0 µM 93% | [2]; at 100.0 µM 96% | [3]; [17] 88% | [3]; [18] 97% | [3]; at 50.0 µM 97.2% | [4]; at 11.0 µM 88% | [4]; at 33.0 µM 93% | [4]; at 100.0 µM 96% | [5]; [18] 96% | [5]; at 50.0 µM 87.8% | [6]; at 33.0 µM 91% | [6]; [18] 97% | [6]; at 50.0 µM 96.8% | [6]; at 100.0 µM 95% | [7]; at 11.0 µM 81% | [7]; at 33.0 µM 95% | [7]; at 100.0 µM 94% | [8]; at 11.0 µM 81% | [8]; at 33.0 µM 94% | [8]; at 100.0 µM 97% | [9]; at 11.0 µM 92% | [9]; at 33.0 µM 95% | [9]; at 100.0 µM 97% | [10]; [17] 83% | [10]; [18] 97% | [10]; at 50.0 µM 96.5% | [11]; at 11.0 µM 82% | [11]; at 33.0 µM 93% | [11]; at 100.0 µM 96%

COc1ccc([N+]2=NC(c3ccc([N+](=O)[O-])cc3)=NN(c3ccccc3)C2)cc1
active: [12]; at 100.0 µM 91% | [13]; at 100.0 µM 94% and 89% | [16]; at 50.0 µM 78.3% and 73.8% | [16]; at 100.0 µM 90% and 88% | [1]; at 50.0 µM 75.2% and 70.8% | [4]; at 100.0 µM 90% and 70% | [6]; [18] 84% and 88% | [6]; at 50.0 µM 90.5% and 91.4% | [7]; at 100.0 µM 93% | [9]; at 100.0 µM 93% and 92% | [10]; at 50.0 µM 87.9% and 86.3%
93% (active) and 41% (inactive): [15]; at 100.0 µM
92% (active) and 59% (inactive): [8]; at 100.0 µM
82% (active) and 58% (inactive): [14]; at 100.0 µM
92% (active) and 50% (inactive): [1]; at 100.0 µM
78.8% (active) and 63.6% (inactive): [3]; at 50.0 µM
91% (active) and 63% (inactive): [2]; at 100.0 µM
90% (active) and 56% (inactive): [6]; at 100.0 µM
inactive: [12]; at 1.2 µM -3% and -1% | [12]; at 3.7 µM -1% and 1% | [12]; at 11.0 µM 1% and 2% | [12]; at 33.0 µM 37% and 12% | [13]; at 1.2 µM 1% | [13]; at 3.7 µM 0% | [13]; at 11.0 µM -3% and -5% | [13]; at 33.0 µM 1% and -2% | [14]; at 1.2 µM -10% and -9% | [14]; at 3.7 µM -4% and -5% | [14]; at 11.0 µM 3% and 4% | [14]; at 33.0 µM 32% and 9% | [15]; at 1.2 µM -1% | [15]; at 3.7 µM -2% and -6% | [15]; at 11.0 µM -1% and 2% | [15]; at 33.0 µM 43% and -6% | [16]; at 1.2 µM -6% and -5% | [16]; at 3.7 µM -16% | [16]; [17] 8% and 7% | [16]; at 11.0 µM -17% and -13% | [16]; at 33.0 µM 34% and 11% | [16]; [18] 52% and 31% | [1]; at 1.2 µM -5% and -1% | [1]; at 3.7 µM -5% and -2% | [1]; [17] -10% and -3% | [1]; at 11.0 µM -5% and 1% | [1]; at 33.0 µM 6% and 5% | [1]; [18] 21% and 4% | [2]; at 1.2 µM 2% | [2]; at 3.7 µM 1% | [2]; at 11.0 µM 4% and 2% | [2]; at 33.0 µM 14% and 9% | [3]; [17] 2% and -1% | [3]; [18] 22% and 50% | [4]; at 1.2 µM 0% and 5% | [4]; at 3.7 µM -3% and 0% | [4]; at 11.0 µM -7% and 4% | [4]; at 33.0 µM 21% and 9% | [5]; [17] 5% and -13% | [5]; [18] 48% and 43% | [5]; at 50.0 µM 51% and 38.8% | [6]; at 1.2 µM 5% and 1% | [6]; at 3.7 µM 17% and 4% | [6]; [17] 15% and 17% | [6]; at 11.0 µM 17% and 9% | [6]; at 33.0 µM 35% and 5% | [7]; at 1.2 µM 0% and 1% | [7]; at 3.7 µM -1% | [7]; at 11.0 µM -2% | [7]; at 33.0 µM 27% and 7% | [8]; at 1.2 µM 0% | [8]; at 3.7 µM -2% and -3% | [8]; at 11.0 µM -1% and -3% | [8]; at 33.0 µM 14% and 16% | [9]; at 1.2 µM -2% and -3% | [9]; at 3.7 µM 3% and -1% | [9]; at 11.0 µM 8% | [9]; at 33.0 µM 48% and 42% | [10]; [17] 4% and 9% | [10]; [18] 67% and 51%
